Measured values reported in PubChem BioAssay (NCI).
About 83,000 compounds went through this panel and 20% of them were active in at least one assay; those are over-represented in the sample as a whole.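 Step 1: grow cells in 96-well plates. Step 2: add test compound at a single concentration. Step 3: incubate 48 h. Step 4: record percent growth.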 A number with no mark means an inactive call. The source made the active and inactive calls. How the source made its calls: active means growth percent below 10; inactive means the rest.

What was measured:
Test in all cases: NCI-60 one-dose screen, 48 h (100 = growth as untreated, 0 = no growth, -100 = all killed)
Conditions in all cases: 10 µM unless noted
NCI-H23 lung = system: NCI-H23 lung
NCI-H226 lung = system: NCI-H226 lung
NCI-H322M lung = system: NCI-H322M lung
HOP-62 NSCLC = system: HOP-62 NSCLC
HOP-92 NSCLC = system: HOP-92 NSCLC
NCI-H522 lung = system: NCI-H522 lung
A549/ATCC NSCLC = system: A549/ATCC NSCLC
786-0 renal = system: 786-0 renal
COLO 205 colon = system: COLO 205 colon
DU-145 prostate = system: DU-145 prostate
K-562 leukemia = system: K-562 leukemia
MALME-3M melanoma = system: MALME-3M melanoma
MDA-MB-231 breast = system: MDA-MB-231 breast
RXF 393 renal = system: RXF 393 renal
SF-268 CNS = system: SF-268 CNS
SF-295 CNS = system: SF-295 CNS
SF-539 CNS = system: SF-539 CNS
UACC-257 melanoma = system: UACC-257 melanoma
M14 melanoma = system: M14 melanoma
NCI-H460 lung = system: NCI-H460 lung

SMILES | growth (NCI-H23 lung) | growth (NCI-H226 lung) | growth (NCI-H322M lung) | growth (HOP-62 NSCLC) | growth (HOP-92 NSCLC) | growth (NCI-H522 lung) | growth (A549/ATCC NSCLC) | growth (786-0 renal) | growth (COLO 205 colon) | growth (DU-145 prostate) | growth (K-562 leukemia) | growth (MALME-3M melanoma) | growth (MDA-MB-231 breast) | growth (RXF 393 renal) | growth (SF-268 CNS) | growth (SF-295 CNS) | growth (SF-539 CNS) | growth (UACC-257 melanoma) | growth (M14 melanoma) | growth (NCI-H460 lung)
Cc1cc(C)nc(SC2=C(Nc3cccc(Cl)c3)C(=O)N(Cc3ccccc3)C2=O)n1 | 82% [30 µM] | 83% [30 µM] | 88.8% [30 µM] | 90.3% [30 µM] | -7.47% [30 µM] (active) | 67.9% [30 µM] | 26.4% [30 µM] | 72.1% [30 µM] | 78.2% [30 µM] | 79.6% [30 µM] | 51.8% [30 µM] | 91.9% [30 µM] | 61.2% [30 µM] | 72.6% [30 µM] | 66.8% [30 µM] | -12.3% [30 µM] (active) | 69.7% [30 µM] | 71.7% [30 µM] | 74.8% [30 µM] | 
Cc1ccc(C(SCC(N)C(=O)O)(c2ccccc2)c2ccc(C)cc2)cc1 (stereo not given) | 12.6% | 56.3% | 29.4% | 31.9% | -10.1% (active) | -19% (active) | -2.96% (active) | 25.1% | -3.13% (active) | -43.8% (active) |  | 19.8% | -12.7% (active) |  | 20.5% | 14.7% | -5.21% (active) |  | -34.4% (active) | 9.22% (active)
COc1ccc(/C=C\c2cc(OC)c(OC)c(OC)c2)cc1OCC(=O)Nc1ccc2nc(C)sc2c1 | 37.6% | 24.8% | 69.9% | 44.4% | 52% | -2.14% (active) | 30.5% | 79.6% | 75% | 64.6% | 18.4% | 42.2% | 37.1% | 70.3% | 52.1% |  | 57.1% | 58.5% | 25.9% | 
Brc1ccc(-c2csc(Nc3ccccn3)n2)cc1 | 58.8% | 73% | 95.2% | 85.4% | 73% | 78.2% | 91.3% | 88.5% | 107% | 109% | 57.1% | 76.3% | 86.3% | 118% | 115% | 99.9% | 102% | 105% | 96.9% | 
NS(=O)(=O)c1ccc(CN=C2NC(=O)S/C2=C\c2ccc(Br)cc2)cc1 | 97.6% | 96.9% | 91% | 103% | 90.5% | 90.8% | 98.3% | 94.1% | 106% | 111% | 102% | 93.8% | 101% | 105% | 92.3% | 102% | 92.3% | 102% | 102% | 
COc1cccc(-c2nc3sccn3c2-c2ccnc(NCCCNS(=O)(=O)c3cccc(Cl)c3)c2)c1 | 39% | 33.8% | 77.4% | 65% | 48.8% | 43.7% | 35.8% | 63.9% | 39.8% | 46.4% | 22.2% | 60% | 71.9% | 71.9% | 52.2% | 21.2% | 86.2% | 55.2% | 30.8% | 
Cc1cc2nc3[nH]c4ccccc4c3nc2cc1C | 99.6% | 96.1% | 98.7% | 94.2% | 67.2% | 94% | 87.2% | 79.3% | 88% | 79.4% |  | 76.6% | 64.4% |  | 74.6% | 102% | 70.7% |  | 101% | 93.8%
O=C(Cn1cccc(Nc2ccccc2)c1=O)Nc1ccccc1 | 113% | 103% | 114% | 105% | 97% | 110% | 106% | 106% | 107% | 111% | 108% |  | 108% | 100% | 107% | 106% | 97.1% | 99.6% | 102% | 
CC(C)C[C@@H](NC(=O)[C@@H](Cc1ccccc1)NC(=O)c1cnccn1)B1Oc2ccc(C[C@H](NC(=O)[C@H](Cc3ccc4c(c3)OB([C@@H](CC(C)C)NC(=O)[C@@H](Cc3ccccc3)NC(=O)c3cnccn3)O4)NC(=O)[C@@H](N)CC3CCC4OB([C@@H](CC(C)C)NC(=O)[C@@H](CC5CCCCC5)NC(=O)C5CNCCN5)OC4C3)C(=O)NCCCC[C@@H]3NC(=O)[C@@H](Cc4ccccc4)NC(=O)[C@H](CC(=O)O)NC(=O)CNC(=O)[C@H](CCCNC(=N)N)NC3=O)cc2O1 (stereo not given in full) | -41.3% (active) | -50.2% (active) | -8.33% (active) | -43.2% (active) | -74.1% (active) | -43.4% (active) | -49.5% (active) | -12.6% (active) | -72.6% (active) | -44.8% (active) | -0.546% (active) | -20.3% (active) | -7.69% (active) | -89.2% (active) | -52.7% (active) | -68.6% (active) | -37.6% (active) | -11.7% (active) | 0.189% (active) | 
COc1ccc2c(c1)C(=O)/C(=C/c1cccnc1)CC2 | 90.9% | 107% | 106% | 97.5% | 94.7% | 73.2% | 101% | 94.6% | 105% | 97% |  | 106% | 87.7% | 109% | 94.2% | 84.2% | 90.5% | 108% | 102% | 
Cc1nn(-c2cc(=O)[nH]c3ccccc23)c(N)c1C#N | 106% | 91.4% | 97% | 100% | 106% | 95.6% | 107% | 105% | 123% | 107% | 105% | 108% | 103% | 112% | 97.7% | 100% | 95% | 110% | 106% | 
O=C(COc1ccc(-c2nc3cc(Cl)c(Cl)cc3[nH]2)cc1)N=Nc1c(O)[nH]c2ccccc12 | 31.8% | -30.2% (active) | 4.51% (active) | 50.1% | -33.3% (active) | 13.6% | 29% | -44.8% (active) | 12.6% | -20.7% (active) | 10.8% | -68.9% (active) | -50.2% (active) | -5.96% (active) | -64.5% (active) | 5.99% (active) | 41.4% | 54.4% | -22.1% (active) | 
Cc1ccc(C2=NN3C(C2)c2cc(Br)ccc2OC32CCN(Cc3ccccc3)CC2)o1 (stereo not given) | 94.9% | 86.9% | 92.7% | 104% | 80% | 89.1% | 96.3% | 103% | 105% | 98.8% | 85.3% | 103% | 92.3% | 110% | 84.4% | 100% | 101% | 101% | 106% | 
